Source: PubChem
This is a sample that favours compounds with a hit; in the whole collection about 2.9% have one here.
POLB inh = inhibitors of human DNA polymerase beta | Pol beta primer extension/strand displacement, fluorescence kinetic | Potency, µM (highest dose often 114 µM), for the others: at the highest dose activity change, negative = inhibition, most hits filed as inhibitors | hit rate 1.3% among 340,000; also: potency is read from the fitted curve at half-maximal effect; % is scaled to controls: 0 for no effect and ±100 for the full control effect
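Pol beta (10 nM) was preincubated with compound for 15 min at room temperature. The reaction was then started with 50 nM substrate and read immediately and after a further 10 min at room temperature.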
ALOX12 inh = blocks human arachidonate 12S-lipoxygenase | P18054 | purified 12hLO, xylenol orange hydroperoxide absorbance | Potency, µM (doses to about 108 µM), inactives show at the top dose activity change, negative = inhibition, most hits filed as inhibitors | hit rate 1.1% among 580,000 | AID 1671190; also: potency is read from the fitted curve at half-maximal effect; % is scaled to controls: 0 for no effect and ±100 for the full control effect
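Purified human 12hLO at 150 nM in 25 mM Hepes, 0.01% Triton X-100, pH 7.0, preincubated 15 min at room temperature with compound. Reaction started with 40 uM arachidonic acid, 30 min at room temperature. Hydroperoxide measured by Fe-xylenol orange, 573/405 nm absorbance ratio.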
Pol eta inh-1 = blocks human DNA polymerase eta activity; Potency, µM (titrated, usually from 114 µM), without a hit: at the top dose activity change, negative = inhibition, actives largely listed as inhibitors; AID 588591; Q9Y253; recombinant Pol eta, fluorescent DNA replication assay; hit rate 1.2% among 390,000; also: potency is read from the fitted curve at half-maximal effect; % is scaled to controls: 0 for no effect and ±100 for the full control effect
Target sequence (Q9Y253 whole entry, looked up): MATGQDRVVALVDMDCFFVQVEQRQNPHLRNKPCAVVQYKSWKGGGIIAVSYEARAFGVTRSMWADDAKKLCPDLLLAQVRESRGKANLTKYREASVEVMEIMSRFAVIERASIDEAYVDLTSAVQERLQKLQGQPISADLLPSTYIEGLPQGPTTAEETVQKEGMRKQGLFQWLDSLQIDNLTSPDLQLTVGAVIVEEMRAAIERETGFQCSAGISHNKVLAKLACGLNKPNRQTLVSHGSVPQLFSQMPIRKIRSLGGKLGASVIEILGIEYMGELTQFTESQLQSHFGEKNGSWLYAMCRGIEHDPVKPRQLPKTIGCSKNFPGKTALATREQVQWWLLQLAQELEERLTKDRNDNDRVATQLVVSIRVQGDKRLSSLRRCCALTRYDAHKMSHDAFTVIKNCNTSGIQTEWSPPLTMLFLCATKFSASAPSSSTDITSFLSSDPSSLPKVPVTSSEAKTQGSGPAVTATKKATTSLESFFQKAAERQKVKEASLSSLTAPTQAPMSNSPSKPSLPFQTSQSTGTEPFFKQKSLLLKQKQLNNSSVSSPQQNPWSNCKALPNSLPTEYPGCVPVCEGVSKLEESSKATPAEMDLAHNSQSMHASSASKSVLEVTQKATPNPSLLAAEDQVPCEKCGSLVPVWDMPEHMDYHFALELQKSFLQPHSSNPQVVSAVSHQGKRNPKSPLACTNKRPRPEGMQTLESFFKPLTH
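Fluorescent replication assay: 50 nM final substrate added after a 15 min room-temperature compound preincubation with 10 nM enzyme. Signal taken at 0 min and again at 10 min.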
Pol kappa inh-1 = DNA polymerase kappa (human) inhibition; Q9UBT6; purified Pol kappa, fluorescent DNA synthesis assay, 10 min; Potency, µM (highest dose often 107 µM), for inactives: at the highest dose activity, negative = inhibition, hits mostly inhibitors; hit rate 0.53% among 400,000; also: potency is read from the fitted curve at half-maximal effect; % is scaled to controls: 0 for no effect and ±100 for the full control effect
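Activity was followed as the change in fluorescence between reads at 0 and 10 min after starting the reaction with 50 nM substrate. Beforehand, 10 nM polymerase had been preincubated with compound for 15 min at room temperature.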
PI5P4K alpha inh = blocks human PI5P4K alpha kinase activity. P48426. PI5P4Kalpha enzyme, ADP-Glo luminescence, 60 min; stronger effect = lower value. max response, %. hit rate 1.2% among 330,000. AID 652105; active = max response of -50% or lower; inconclusive = between -30% and -50%; inactive = -30% or higher; also: value at the top dose of about 77 µM; % is scaled to controls: 0 for no effect and ±100 for the full control effect
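Luminescence from ADP-Glo served as readout of PI5P4Kalpha activity in a qHTS format. Reaction: enzyme, substrate, compound, ATP at 5 microM final, 60 min at RT.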
POLI inh = DNA polymerase iota (human) inhibition; Q9UNA4; Pol iota fluorescent replication assay, 10 min; Potency, µM (series often up to 115 µM), for the others: at the highest dose activity, negative = inhibition, hits mostly inhibitors; hit rate 1% among 390,000; AID 588590; also: potency is read from the fitted curve at half-maximal effect
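Pol iota at 10 nM preincubated 15 min with compounds at room temperature; reaction started with fluorescent substrate, 50 nM final. Fluorescence read kinetically at 0 and 10 min; buffer-only wells as negative control.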
Pol kappa inh-2 = confirmation of human DNA polymerase kappa inhibitors; shares compounds with Pol eta inh-1; purified Pol-kappa, fluorescent strand-displacement substrate; Potency, µM, most hits filed as inhibitors; hit rate 76% among 920; AID 720501; also: potency is read from the fitted curve at half-maximal effect
Pol eta inh-2 = confirmation of human DNA polymerase eta inhibitors | shares compounds with Pol eta inh-1 | Pol eta primer extension, TAMRA/BHQ fluorescence, 10 min | Potency, µM, most hits filed as inhibitors | hit rate 64% among 2,600; also: potency is read from the fitted curve at half-maximal effect
ADP-Glo interf = interferes with ADP-Glo detection without enzyme present | shares compounds with PI5P4K alpha inh | ADP-Glo detection counter-screen, luciferase luminescence, no enzyme | Potency, µM (series often up to 76.9 µM), without a hit: at the top dose activity change, negative = inhibition, usual class: inhibitors | 1,100 tested, under 10 active | AID 743285
* = called active by the depositor; ? = inconclusive; . = not tested or not shown; [ ] = dose if it differs, or a comment. Unless noted, calls follow the shape of the dose curve; as a rule, active = well fitted curve in the direction sought with a large enough effect; inconclusive = small, poorly fitted or top-dose-only effect, or another doubt; inactive = no such curve, though single readings can be large; an effect the other way counts as inactive or inconclusive.

SMILES	POLB inh	ALOX12 inh	Pol eta inh-1	Pol kappa inh-1	PI5P4K alpha inh	POLI inh	Pol eta inh-2	ADP-Glo interf	others
CC(C)n1cnnc1SCC(=O)N(C)CCOc1ccc(Br)cc1	.	-17%	.	.	.	.	.	.
O=C(Nc1ccc2nc(-c3ccco3)c(-c3ccco3)nc2c1)N1CCN(c2ccccn2)CC1	1.6µM*	?	3.2µM*	28µM*	-91*	3.2µM*	?	0%
COc1ccc(NC(=O)CSc2sc3c(O)cc(=O)[nH]c3c2C#N)c(OC)c1	1.6µM*	-19%	22µM*	?	-65*	2.5µM*	?	-8%	Pol kappa inh-2=?
CN(C)c1ccc2nc3ccc(=O)cc-3sc2c1	.	?	40µM*	.	-73*	.	?	?
Cc1cnc(NC(=O)c2sc(Nc3ccccc3)nc2N)o1	7%	176%	-7%	-7%	-55*	-8%	.	0%
N#Cc1c(-c2ccccc2)no[n+]1[O-]	6%[57.1 µM]	.	-10%[57.1 µM]	5%[19.4 µM]	.	1%[58.9 µM]	.	.
Cc1ccc(NC(=O)C(C)OC(=O)c2cc(=O)[nH]c3ccccc23)cc1S(=O)(=O)N1CCOCC1 (centres undefined)	.	-20%	18µM*	89µM*	-61*	25µM*	?	2%
O=C(Oc1ccc2c(=O)c(-c3ccc(Br)cc3)coc2c1)c1ccco1	.	10%	.	.	.	.	.	.
COc1ccc(C2=CC3=C(Br)C(=O)C(C)(OC(=O)c4cccs4)C(=O)C3=CO2)cc1 (centres undefined)	.	6.3µM*	40µM*	?	-70*	?	?	3%
CN(c1ccccc1C(=O)O)S(=O)(=O)c1ccc2c3c(cccc13)C(=O)N2	13µM*	52%	13µM*	79µM*	-56*	?	?	-3%
Cc1cc(NC(=O)c2sc(Nc3ccc(F)cc3)nc2N)no1	?	-4%	-18%	-3%	-54*	-11%	.	3%
CCCCNC(=O)c1ccc2nc(-c3ccco3)c(-c3ccco3)nc2c1	20µM*	?	14µM*	8.9µM*	-73*	?	?	-10%	Pol kappa inh-2=21*
COc1ccc(C(C(=O)NC2CCCC2)N(C(=O)c2snc(C(N)=O)c2N)c2cccc(O)c2)cc1 (centres undefined)	40µM*	.	22µM*	79µM*	-55*	?	76*	-4%	Pol kappa inh-2=?
CC(C)c1cc(NCc2cccnc2)n2ncc(-c3ccccc3)c2n1	.	-5%	.	.	.	.	.	.
S=c1sc2c(s1)SCOCS2	.	1%	.	.	.	.	.	.
O=C(c1ccc2nc(-c3ccco3)c(-c3ccco3)nc2c1)N1CCN(c2ncccn2)CC1	40µM*	?	?	?	-53*	?	?	-4%
Cc1ccc(NC(=O)Cn2nc3ccc(S(=O)(=O)C(C)(C)C)nn3c2=O)cc1	.	-19%	.	.	.	.	.	.
O=C(COC(=O)CCC(=O)c1ccc(Cl)cc1)NCc1ccco1	35µM*	?	25µM*	?	-52*	45µM*	76*	0%
Cc1nn2c(c1-c1cccnc1N1CCOCC1)N(Cc1ccc3c(c1)CCO3)CCC2	.	53%[176 µM]	.	.	.	.	.	.
O=c1c2cc3c(=O)n(C4CCCCCC4)ccc3nc2ccn1-c1ncn[nH]1	.	70%	.	.	.	.	.	.
Nc1nccnc1C(=O)NCc1ccccn1	.	9%	.	.	.	.	.	.
CN1CCCCCC(O)c2cc(C(=O)Nc3cccc(OC(F)(F)F)c3)ccc21 (centres undefined)	.	20%	.	.	.	.	.	.
O=C(NCCc1ccccc1)Nc1cccc(-c2ccc(N3CCCCC3)nn2)c1	.	40%	.	.	.	.	.	.
N#Cc1ccc(COC(=O)CC(NC(N)=O)c2ccc(Cl)cc2)cc1 (centres undefined)	11%	-13%	?	-15%	?	2%	.	4%
CSc1nc2c(c(=O)[nH]1)C(c1cccs1)C1=C(CCCC1=O)N2 (centres undefined)	28µM*	4%	16µM*	?	-70*	?	?	4%
SMILES	POLB inh	ALOX12 inh	Pol eta inh-1	Pol kappa inh-1	PI5P4K alpha inh	POLI inh	Pol eta inh-2	ADP-Glo interf	others
CC(Sc1ccc(Cl)cc1)C(=O)NC1CC2CCC1C2 (centres undefined)	.	-21%	.	.	.	.	.	.
CN(c1ccc(-c2csc(NC(=O)CCCc3nc4ccccc4c(=O)[nH]3)n2)cc1)S(C)(=O)=O	.	4%	-9%	.	-56*	.	.	-9%
N#Cc1c(C(=O)c2cccs2)no[n+]1[O-]	.	.	.	.	.	.	?	.
CCOc1cc(C=O)c(Cl)cc1OC	.	21%	.	.	.	.	.	.
CC(=O)Nc1cc(NC(C)=O)cc(C(=O)N2CCCC3CCCCC32)c1 (centres undefined)	?	-5%	22µM*	79µM*	-65*	14µM*	.	0%
COc1ccc(OCC(=O)Nc2ccc3oc(-c4ccc5ccccc5c4)nc3c2)cc1	.	-12%	.	.	.	.	.	.
COc1ccccc1OCC(=O)Nc1ccc2c(c1)OCO2	50µM*	?	?	-25%	-50*	?	.	0%
Cc1ccc(NC(=O)CCc2ncc(-c3c(F)cccc3F)o2)c(C)c1	.	1%	.	.	.	.	.	.
Cc1ccc(C)c(-n2c3nc(=O)[nH]c(=O)c-3cc3cc([N+](=O)[O-])ccc32)c1	35µM*	?	13µM*	?	-65*	20µM*	60*	5%
COc1cccc(CNC(=O)CN2c3cccc4cccc(c34)S2(=O)=O)c1	.	?	14µM*	?	-65*	45µM*	?	-7%
CN1CCC/C(=C\Cl)C1=O	.	-3%	.	.	.	.	.	.
COC(=O)CNC(=O)COC(=O)c1ccc2ccccc2n1	.	-36%	.	.	.	.	.	.
